Abeta rescue: qHTS for compounds that reverse cellular toxicity of Amyloid beta (A-beta) peptide in yeast: Primary Screen; yeast expressing A-beta42, growth rescue, OD600, 48 h; response scale: 0% DMSO, 100% iron-clioquinol control; Potency, µM (series often up to 46.1 µM), usual class: activators; 0.063% of 410,000 active; AID 1347071, 2019; also: nearly all actives have a fitted effect of over 55% in size
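Growth rescue measured by 600 nm absorbance after 48 h yeast culture at 30 C with compound. Values normalized between DMSO and an equimolar ferric chloride plus clioquinol control.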
aSyn yeast inh: qHTS of alpha-syn Inhibitors | Potency, µM (highest dose often 46.1 µM), without a hit: at the top dose growth rescue (activation), hits mostly activators | 0.14% of 370,000 active | Yeast expressing alpha-synuclein, growth rescue, BacTiter-Glo, 24 h; also: % of control where 0% means no effect; nearly all actives have a fitted effect of over 65% in size
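Rescue of yeast growth: cells expressing toxic alpha-synuclein, induced in galactose at OD600 0.02, incubated with compound 24 h at 30 C. ATP luminescence quantified growth; inhibitors of toxicity appear as activators.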
FUS yeast rescue: qHTS for Suppressors of FUS Proteinopathy: Primary screen using FUS-linked yeast assay. AID 1347120, 2019. Potency, µM (titrated, usually from 76.6 µM), hits mostly activators. 0.24% of 390,000 active. S. cerevisiae FUS-expressing, growth rescue, OD600, 24 h;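 also: plate controls were DMSO vehicle for no effect and reference control for full effect; nearly all actives have a fitted effect of over 55% in size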
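Absorbance at 600 nm, taken 24hr after compound addition, measured rescue of FUS-yeast growth at 30C. Induction used 2% galactose with seeding at OD 0.005. Controls: CP55940 from 92uM final, DMSO only.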
TDP-43 yeast inh: qHTS of TDP-43 Inhibitors. Potency, µM (titrated, usually from 46.1 µM), for inactives: at the top dose growth rescue (activation), hits mostly activators. TDP-43 expressing yeast growth rescue, BacTiter-Glo, 24 h. 1.8% of 410,000 active; also: % of control where 0% means no effect; nearly all actives have a fitted effect of over 50% in size
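Growth rescue of TDP-43-toxic yeast measured as ATP luminescence (BacTiter-Glo). Cells grown to mid-log in raffinose, induced in galactose at OD600=0.02, exposed to compound 24 hr at 30 deg C.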
Mito fusion act: qHTS Assay for Small Molecule Inhibitors of Mitochondrial Division or Activators of Mitochondrial Fusion; S. cerevisiae fusion-defective mutant growth rescue, CellTiterGlo 48 h; 0.23% of 320,000 active; AID 485298, 2010; Potency, µM (highest dose often 46.1 µM), inactives show at the highest dose growth rescue (activation), most hits filed as activators; also: % of control where 0% means no effect; nearly all actives have a fitted effect of over 45% in size
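Compounds are tested for their ability to restore growth of mitochondrial fusion-defective yeast strains at non-permissive 37C in YPEG medium over 48 hours. Viability is quantified by luciferase luminescence.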
* marks the source's active call; other numbers are inactive results; [ ] = dose if it differs, or a comment. A selection: hits, their analogues and other compounds. The true share with any hit is near 2.2%. Calls follow the shape of the dose curve; as a rule, active = well fitted curve in the direction sought with a large enough effect; inconclusive = small, poorly fitted or top-dose-only effect, or another doubt; inactive = no such curve, though single readings can be large; an effect the other way counts as inactive or inconclusive. Potency is read from the fitted curve at half-maximal effect.

What do the screens show for `CC(NC(=O)C12CC3CC(CC(C3)C1)C2)C(=O)NN=Cc1ccc([N+](=O)[O-])o1` (stereo not drawn)?
Abeta rescue: inactive; aSyn yeast inh: 1%; FUS yeast rescue: inactive; TDP-43 yeast inh: 14%

How did Cc1ccc(C)c(OCCC(=O)N2CCN(S(=O)(=O)c3cc(F)ccc3F)CC2)c1 do in these assays?
Abeta rescue: inactive; aSyn yeast inh: 0%; FUS yeast rescue: inactive; TDP-43 yeast inh: 18µM*; Mito fusion act: 3%

Results for COc1ccc(/C=N/Nc2nc(N3CCCCC3)nc(N3CCCCC3)n2)cc1[N+](=O)[O-] ?
Abeta rescue: inactive; aSyn yeast inh: -2%; FUS yeast rescue: inconclusive; TDP-43 yeast inh: -4%; Mito fusion act: 8%

How did CC[C@]12c3[nH]c4ccc(OC)cc4c3CCN1C(=O)C(CC(=O)NC/C=C(\C)CCC=C(C)C)C[C@@H]2C(=O)N1CCN(C(=O)C2CC2)CC1 (stereo partly drawn) do in these assays?
Abeta rescue: inactive; aSyn yeast inh: 1%; FUS yeast rescue: inconclusive; TDP-43 yeast inh: 4%

How did O=C(CSc1nc2ncccc2o1)Nc1cccc(C(F)(F)F)c1 do in these assays?
Abeta rescue: 13µM*; FUS yeast rescue: inactive; TDP-43 yeast inh: 10µM*

What do the screens show for `COc1ccc(CNC(=O)c2ccc3c(c2)N=C(C)c2c(C)ccc(C)c2S3)cc1`?
Abeta rescue: inactive; aSyn yeast inh: 12%; FUS yeast rescue: inconclusive; TDP-43 yeast inh: 13µM*

What do the screens show for `CC1(C(=O)OCC(=O)NCc2ccc(Cl)cc2)CC1(Cl)Cl` (stereo not drawn)?
Abeta rescue: inactive; aSyn yeast inh: 10%; TDP-43 yeast inh: 14µM*

What do the screens show for `NC(=O)Cc1nc2scc(-c3ccccc3)c2c(=O)[nH]1`?
Abeta rescue: inactive; aSyn yeast inh: -1%; FUS yeast rescue: inactive; TDP-43 yeast inh: -12%; Mito fusion act: 0%

Results for CC(C)(C)c1ccc(OCCn2c(CCNC(=O)C3CCCCC3)nc3ccccc32)cc1 ?
aSyn yeast inh: -40%

Results for CCN(C(=O)[C@@H](C)[C@@H](O)c1ccc(C(C)=O)cc1)c1ccccc1 ?
FUS yeast rescue: inactive

Results for CCN(CC)C(=O)CC[C@H]1CC[C@]2(CCCN(S(=O)(=O)C3CCCCC3)C2)O1 ?
FUS yeast rescue: inactive

Results for O=C(CN1C(=O)COc2ccc(S(=O)(=O)NC3CCCC3)cc21)Nc1ccc(F)c(Cl)c1 ?
Abeta rescue: inactive; FUS yeast rescue: 20µM*; TDP-43 yeast inh: -4%

How did COc1ccc(C2Nc3ccccc3C(=O)N2Cc2ccco2)cc1COc1c(C)cc(NC(C)=O)cc1C (stereo not drawn) do in these assays?
FUS yeast rescue: 10µM*

How did O=C(Nc1cccc(Cl)c1)c1ccc2ncsc2c1 do in these assays?
Abeta rescue: inactive; aSyn yeast inh: -14%; FUS yeast rescue: inactive; TDP-43 yeast inh: -18%; Mito fusion act: 27%

What do the screens show for `O=C(N/N=C/C=C/c1ccco1)c1ccccc1Cl`?
Abeta rescue: inactive; aSyn yeast inh: 9%; FUS yeast rescue: 40µM*; TDP-43 yeast inh: -7%[1.82 µM]; Mito fusion act: -8%

How did CN(C)c1ccc(/C=C/c2cccc3cc4ccccc4nc23)cc1 do in these assays?
aSyn yeast inh: -88%

Results for CC1c2cc3c(cc2CCN1C(=O)c1cccc(Cl)c1)OCCCO3 (stereo not drawn) ?
Abeta rescue: inactive; aSyn yeast inh: 0%; FUS yeast rescue: inactive; TDP-43 yeast inh: 13µM*; Mito fusion act: 3%

Results for C[C@@]12CCC=C[C@H]1[C@H](c1ccccc1Br)N(Cc1ccccc1)C2=O ?
Abeta rescue: inactive; aSyn yeast inh: -2%; FUS yeast rescue: inconclusive; TDP-43 yeast inh: 35µM*

How did O=C(Nc1ccccn1)c1cccc(S(=O)(=O)N2CCCc3ccccc32)c1 do in these assays?
Abeta rescue: inactive; aSyn yeast inh: 9%[1.84 µM]; FUS yeast rescue: inactive; TDP-43 yeast inh: 25µM*; Mito fusion act: 19%

How did CC1CCN(C(=O)CSc2nc3ccccc3s2)CC1 do in these assays?
Abeta rescue: inactive; aSyn yeast inh: 2%; TDP-43 yeast inh: inconclusive; Mito fusion act: 2%

How did CCOC(=O)CC[C@@H]1CC[C@]2(CCCN(Cc3nccn3C)C2)O1 do in these assays?
FUS yeast rescue: inactive

Results for Cn1c2ccccc2c2ncn(CCC3=CCCCC3)c(=O)c21 ?
Abeta rescue: inactive; aSyn yeast inh: -4%; FUS yeast rescue: inactive; TDP-43 yeast inh: 13µM*; Mito fusion act: 28%

How did Cc1ccc(C(=O)Nc2ccccc2NC(=O)c2ccc(C)o2)o1 do in these assays?
Abeta rescue: inactive; aSyn yeast inh: -8%; FUS yeast rescue: inactive; TDP-43 yeast inh: 6%; Mito fusion act: -2%

What do the screens show for `Cc1c(C(=O)NCCSCc2c(F)cccc2Cl)cnn1-c1ccc(F)cc1`?
Abeta rescue: inactive; aSyn yeast inh: 9%; FUS yeast rescue: inactive; TDP-43 yeast inh: -1%; Mito fusion act: -4%

Results for O=C(C[n+]1cccc(Br)c1)c1ccc2c(c1)CCCC2 ?
aSyn yeast inh: 3%

What do the screens show for `Cn1ncc2c(N3CCN(c4cccc(Cl)c4)CC3)ncnc21`?
Abeta rescue: inactive; FUS yeast rescue: inactive; TDP-43 yeast inh: inconclusive

How did O=S(=O)(c1cccc(-c2csc(N/N=C/c3ccco3)n2)c1)N1CCOCC1 do in these assays?
Abeta rescue: inactive; aSyn yeast inh: 2%; FUS yeast rescue: inconclusive; TDP-43 yeast inh: 16µM*; Mito fusion act: -8%

Results for COc1cc(C=CC(=O)c2ccccc2)cc(OC)c1OC ?
Abeta rescue: inactive; aSyn yeast inh: inconclusive; FUS yeast rescue: inactive; TDP-43 yeast inh: 14µM*

How did COc1ccc(-n2cc(-c3ccccc3)c3c(NC4CCCCC4)ncnc32)cc1 do in these assays?
Abeta rescue: inactive; FUS yeast rescue: inactive; TDP-43 yeast inh: -3%

How did CCc1sc(C(=O)Nc2nc(C)cs2)cc1C do in these assays?
Abeta rescue: inactive; aSyn yeast inh: -24%; FUS yeast rescue: inactive; TDP-43 yeast inh: 20µM*; Mito fusion act: -6%
